Consider 39 compounds from PubChem BioAssay (NCATS).

Structures are written as SMILES. Results filed as inconclusive are left out. Active and inactive are the calls of the source. Calls follow the shape of the dose curve; as a rule, active = well fitted inhibition curve with a large enough effect; inconclusive = small, poorly fitted or top-dose-only effect; inactive = no such curve, though single readings can be large or run the other way.

For the first experiment, the target named is Retinaldehyde dehydrogenase 3 (Homo sapiens) (UniProt P47895). The experiment can be described thus: qHTS for Inhibitors of the Aldehyde Dehydrogenase Family (ALDH1A3) Confirmatory screens (AID 2061311). Also: potency is read from the fitted curve at half-maximal effect; nearly all actives have a fitted effect of over 60% in size. The note with it: ALDH inhibition qHTS; series mostly up to 46 µM.
Consider `COc1cccc(CNc2ccc(S(=O)(=O)Nc3nc(C)c(C)s3)cc2)c1O`, for which the Potency is 12.7 µM (active).
As to `[Cl][Pt].[NH2-].[NH2-].c1ccncc1`, the Potency was 11.3 µM (active).
Regarding `COc1ccc(-n2c(C)cc(-c3nnc4n3CCCCC4)c2C)cc1`, the Potency was 10.1 µM (active).

Another experiment shares this target. The experiment can be described thus: qHTS for Inhibitors of the Aldehyde Dehydrogenase Family (ALDH1A3) Primary screen (AID 2061315).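 Also: plate controls were DMSO vehicle for no effect and reference inhibitor for full effect.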 The note with it: ALDH inhibition qHTS; series mostly up to 56 µM.
In the case of `CN[C@@H]1C[C@H]2O[C@@](C)([C@@H]1OC)n1c3ccccc3c3c4c(c5c6ccccc6n2c5c31)C(=O)NC4`, the Potency entry is “inactive”.
`O=C(N[C@@H](COc1ccc2[nH]c(=O)[nH]c2c1)c1ccccc1)c1cccn(Cc2ccc(F)c(F)c2)c1=O`: the Potency entry was “inactive”.
Regarding `Cc1nc2ccccn2c1P(=S)(c1ccccc1)c1ccccc1`, the Potency result is “inactive”.
As for `C=C1[C@@H](C)[C@H]2[C@H](Cc3ccccc3)NC(=O)[C@]23OC(=O)/C=C/C(=O)CCC[C@@H](C)C/C=C/[C@H]3[C@@H]1O`, the Potency entry was “inactive”.
Same read-out and setting: in the case of `S=P(c1ccccc1)(c1ccccc1)c1c(-c2ccccc2)[nH]c2ccccc12` it was “inactive”; in that of `C[C@@H]1O[C@@H](O[C@H]2CC[C@@]3(C)C(CC[C@@H]4C3CC[C@]3(C)[C@@H](C5=CC(=O)OC5)CC[C@]43O)C2)[C@H](O)[C@H](O)[C@H]1O` (stereo partly specified), “inactive”.
On the same count and under the same terms, the entry for `COc1ccc(CCNCc2ccc(OC)c3ccccc23)cc1` is “inactive”; for `O=C(NCC1CCOCC1)c1cnc(Nc2ccc(Cl)cc2Cl)nc1C(F)(F)F` it is “inactive”; for `C[C@]12CC[C@H](O)CC1=CC[C@@H]1[C@@H]2CC[C@]2(C)C(=O)CC[C@@H]12` it is “inactive”.
Consider `CCC1CN2CCC3(C(=O)Nc4cccc(O)c43)C2CC1/C(=C/OC)C(=O)OC` (stereo unspecified), for which the Potency entry is “inactive”.
On to `S=P(c1ccccc1)(c1ccccc1)c1c[n+](Cc2ccccc2)c2ccccn12`, for which the Potency entry is “inactive”.
`C[C@@H](CN1CCC(n2c(=O)[nH]c3cc(Br)ccc32)CC1)NC(=O)[C@@H]1C[C@H]1c1ccccc1`: the Potency entry was “inactive”.
Still for that read-out and setting: the entry for `COc1ccc(-n2c(C)cc(-c3nnc4n3CCCCC4)c2C)cc1` is “inactive”.
For the compound `O=C(O)c1ccc(O)c2ncc(N3CCCNCC3)cc12`, the Potency entry is “inactive”.
Still for that read-out and setting: in the case of `C[C@H]1CCC/C=C/C2C[C@H](O)C[C@H]2[C@H](O)/C=C/C(=O)O1` (stereo partly specified) it was “inactive”.

The target in another experiment is Aldehyde dehydrogenase 1A1 (Homo sapiens) (UniProt P00352). The experiment can be described thus: qHTS for Inhibitors of the Aldehyde Dehydrogenase Family (ALDH1A1) Confirmatory screens (AID 2061316). Also: potency is read from the fitted curve at half-maximal effect; nearly all actives have a fitted effect of over 65% in size. As to conditions: ALDH inhibition qHTS; series mostly up to 47.3 µM.
Take `COc1cccc(CNc2ccc(S(=O)(=O)Nc3nc(C)c(C)s3)cc2)c1O`: the Potency is 10.1 µM (active).
The same measure, in the same setting: the figure for `[Cl][Pt].[NH2-].[NH2-].c1ccncc1` is 7.12 µM (active).
Still for that read-out and setting: the figure for `COc1ccc(-n2c(C)cc(-c3nnc4n3CCCCC4)c2C)cc1` is 12.7 µM (active).

Test system in a further experiment: not listed separately
The experiment can be described thus: BET inhibitor-based combinations targeting novel dependencies in MECOM-rearranged (r) AML: SET-2 cell line (AID 2202231). Also: nearly all actives have a fitted effect of over 35% in size. Also: potency is read from the fitted curve at half-maximal effect.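 As to viability: plate controls were DMSO treated cells for no effect and wells without cells for full effect.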 As to conditions: SET-2 AML cells viability, CellTiter-Glo luminescence, 48 h; viability: hits give low values, concentration not given here. A digest of the protocol: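 Each compound was tested at eleven concentrations on cells seeded at 500/well. After two days' incubation, ATP-based luminescence reported viability; responses relative to DMSO and blank wells yielded AUC and cell-line-centred Z-AUC.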
Take `O=C(N[C@@H](COc1ccc2[nH]c(=O)[nH]c2c1)c1ccccc1)c1cccn(Cc2ccc(F)c(F)c2)c1=O`: the viability was 94% (inactive).
With `CN(C)[C@@H]1C(=O)C(C(N)=O)=C(O)[C@@]2(O)C(=O)C3=C(O)c4c(O)cccc4[C@@](C)(O)[C@H]3[C@H](O)[C@@H]12`, the viability is 103% (inactive).
Regarding `C/C(O)=C(\C#N)C(=O)Nc1cc(Br)ccc1Br`, the viability is 90% (inactive).
On to `O=C(Nc1ccncc1)C(=O)c1cn(Cc2ccc(Cl)cc2)c2ccccc12`, for which the Potency was 0.525 µM (active).
Take `COc1cc(C)[nH]c(=O)c1CNC(=O)c1c(C)n([C@H](C)C2CCN(CC(F)(F)F)CC2)c2ccccc12`: the viability was 101% (inactive).
Regarding `O=C(CBr)N1CC([N+](=O)[O-])([N+](=O)[O-])C1`, the Potency was 38.2 µM (active).
Same read-out and setting: in the case of `CO[C@H]1CCC(O[C@H]2C[C@H]([C@]3(C)CC[C@]4(C[C@H](O)[C@@H](C)[C@@H]([C@@H](C)/C=C(\C)C(=O)[C@H](C)C[C@H](C)C(=O)O)O4)O3)O[C@]3(O[C@@H]([C@H]4O[C@@](O)(CO)[C@H](C)C[C@@H]4C)C[C@@H]3C)[C@@H]2C)O[C@@H]1C` (stereo partly specified) it was 1.48 µM (active); in that of `COc1cc([C@@H]2c3cc4c(cc3[C@@H](O)C3COC(=O)C32)OCO4)cc(OC)c1O` (stereo partly specified), 0.468 µM (active).
`C=C[C@H]1CN2CCC1C[C@@H]2[C@@H](O)c1ccnc2ccccc12` (stereo partly specified): the viability is 98.5% (inactive).
Regarding `CC(C)(O)C(=O)Nc1ccc([N+](=O)[O-])c(C(F)(F)F)c1`, the Potency was 23.5 µM (active).
With `CC1(C)CC(O)CC(C)(C)N1O`, the viability is 115% (inactive).
On to `C[C@@H](C1CC[C@@]2(O)C3=CC(=O)[C@@H]4C[C@@H](O)[C@@H](O)C[C@]4(C)[C@H]3CC[C@]12C)[C@H](O)CCC(C)(C)O` (stereo partly specified), for which the viability was 104% (inactive).
With `CC1(C)CC[C@]2(NC(=O)C(C)(F)F)CC[C@]3(C)[C@H](C(=O)C=C4[C@@]5(C)C=C(C#N)C(=O)C(C)(C)[C@@H]5CC[C@]43C)[C@@H]2C1`, the Potency is 1.66 µM (active).
Still for that read-out and setting: in the case of `COc1cc2cc(c1Cl)N(C)C(=O)C[C@H](OC(=O)C(C)C)[C@]1(C)O[C@@H]1[C@H](C)[C@@H]1C[C@@](O)(NC(=O)O1)[C@H](OC)/C=C/C=C(\C)C2` it was 0.0021 µM (active).
For the compound `O=C(NCC1CCOCC1)c1cnc(Nc2ccc(Cl)cc2Cl)nc1C(F)(F)F`, the viability was 97.9% (inactive).
On to `C[C@]12CC[C@H]3[C@@H](CCC4=CC(=O)CC[C@@]43C)[C@H]1CC[C@H]2OC(=O)CCC1CCCC1`, for which the viability was 96.4% (inactive).
The same measure, in the same setting: in the case of `N#CC(O[C@@H]1O[C@H](CO[C@@H]2O[C@H](CO)[C@@H](O)[C@H](O)[C@H]2O)[C@@H](O)[C@H](O)[C@H]1O)c1ccccc1` (stereo partly specified) it was 93.9% (inactive).
With `COC[C@H]1OC(=O)c2coc3c2[C@@]1(C)C1=C(C3=O)[C@@H]2CC[C@H](O)[C@@]2(C)C[C@H]1OC(C)=O`, the Potency was 18.6 µM (active).
Consider `CC(C)C[C@H](CN)CC(=O)O`, for which the viability is 113% (inactive).
Regarding `CN1C(=O)[C@@H](NC(=O)[C@H](CCC(F)(F)F)[C@H](CCC(F)(F)F)C(N)=O)N=C(c2ccccc2)c2ccccc21`, the viability was 114% (inactive).
On the same count and under the same terms, in the case of `CC(C)(NC(=O)O[C@@H]1CN2CCC1CC2)c1csc(-c2ccc(F)cc2)n1` it was 91.1% (inactive).
Turning to `C[C@@H]1CC[C@@]2(OC1)O[C@H]1C[C@H]3[C@@H]4CC=C5C[C@@H](O[C@@H]6O[C@H](CO)[C@@H](O[C@@H]7O[C@@H](C)[C@H](O)[C@@H](O)[C@H]7O)[C@H](O)[C@H]6O[C@@H]6O[C@@H](C)[C@H](O)[C@@H](O)[C@H]6O)CC[C@]5(C)[C@H]4CC[C@]3(C)[C@H]1[C@@H]2C`, the Potency was 8.33 µM (active).
With `C[C@@]12OC(=O)[C@]1([C@@H](O)[C@@H]1C=CCCC1)NC(=O)[C@@H]2CCCl`, the Potency is 0.0263 µM (active).
On to `C[C@H]1CCC/C=C/C2C[C@H](O)C[C@H]2[C@H](O)/C=C/C(=O)O1` (stereo partly specified), for which the Potency was 0.332 µM (active).
For `C#CCN(C)[C@H](C)Cc1ccccc1`, the viability is 96.9% (inactive).
